Experimental data taken from PubChem BioAssay (NCATS).
Several values for one entry are separate records, joined by “and”; a condition that tells them apart may be missing. Equal entries are not always repeated. Records with an inconclusive call do not appear. Activity calls are given as the source filed them. The call rests on the fitted dose curve; in most records, active means well fitted cell-killing curve with a large enough effect; inconclusive means small, poorly fitted or top-dose-only effect, or effect the other way; inactive means flat fitted curve, though single readings scatter.

Test: qHTS assay for cell viability of HEK293 cells (AID 743288); further: nearly all actives have a fitted effect of over 50% in size
Conditions: ATP luminescence (CellTiter-Glo), 18 h, hits give low values
Outline: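 The Tox21 protocol used parental HEK293 cells treated for 18 h at 37 C with compounds delivered by pintool; ATP-coupled luminescence after 30 min at room temperature gave viability.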
On the % scale 0 is the no-effect control and ±100 the full control effect.

Row | SMILES | max response
1 | NC(=O)c1ncn([C@@H]2O[C@H](CO)[C@@H](O)[C@H]2O)n1 | -7.49% (inactive)
2 | Nc1ccc(S(=O)(=O)Nc2nccs2)cc1 | -1.59% (inactive)
3 | CC(O)COc1ccccc1 (stereo unspecified) | 1.97% (inactive)
4 | COc1ccc(Cl)cc1C(=O)NCCc1ccc(S(=O)(=O)NC(=O)NC2CCCCC2)cc1 | -4.82% (inactive)
5 | CC1(C)[C@@H]2CC[C@@]1(C)C(=O)C2 | -3.96% (inactive)
6 | CCCCC(CC)COC(=O)c1ccccc1O (stereo unspecified) | -7.63% (inactive)
7 | CN(C)CCOC(C)(c1ccccc1)c1ccccn1 (stereo unspecified) | -4.19% (inactive)
8 | NCCNCCNCCNCCN | -15.2% (inactive) and 3.69% (inactive)
9 | O=S(=O)(O)NC1CCCCC1 | -0.923% (inactive)
10 | CC1=C(/C=C/C(C)=C/C=C/C(C)=C/C(=O)O)C(C)(C)CCC1 | -2.27% (inactive) and -2.67% (inactive)
11 | NCCNCCNCCN | -5.67% (inactive)
12 | C[C@]12CC[C@@H]3c4ccc(O)cc4CC[C@H]3[C@@H]1CCC2=O | -13% (inactive)
13 | COc1ccccc1O | 2.42% (inactive) and 2.72% (inactive) and -4.36% (inactive)
14 | Cc1cc2nc3c(=O)[nH]c(=O)nc-3n(C[C@H](O)[C@H](O)[C@H](O)CO)c2cc1C | -6.02% (inactive)
15 | C[C@]12C[C@H](O)[C@H]3[C@@H](CCC4=CC(=O)CC[C@@]43C)[C@@H]1CC[C@@H]2C(=O)CO | -14.2% (inactive) and 1.25% (inactive)
16 | Cc1cccc(Nc2cc(Cl)nc(SCC(=O)O)n2)c1C | -9.34% (inactive)

Row | SMILES | max response
17 | Oc1cccc(O)c1 | 11.8% (inactive)
18 | CCOC(=O)c1ccc(O)cc1 | -3.62% (inactive)
19 | Cc1cc(CC(=O)O)n(C)c1C(=O)c1ccc(Cl)cc1 | 2.85% (inactive)
20 | CNC(=O)Oc1ccc2c(c1)[C@]1(C)CCN(C)[C@@H]1N2C | -7.46% (inactive)
21 | CC(O)CN(CCN(CC(C)O)CC(C)O)CC(C)O (stereo unspecified) | -9.37% (inactive)
22 | NC(=O)N/N=C/c1ccc([N+](=O)[O-])o1 | -5.04% (inactive) and -17.6% (inactive)
23 | CC(CN1c2ccccc2Sc2ccccc21)N(C)C (stereo unspecified) | -10.5% (inactive)
24 | CCCc1c(OCCCCc2nn[nH]n2)ccc(C(C)=O)c1O | -7.07% (inactive)
25 | CCCCOC(=O)c1ccc(O)cc1 | -12.8% (inactive) and -6.18% (inactive)
26 | CC12CCC(CC1)C(C)(C)O2 | 4.94% (inactive)
27 | [Cl][In]([Cl])[Cl] | 7.88% (inactive)
28 | O=C1O[C@H]([C@@H](O)CO)C(O)=C1O | -2.8% (inactive) and 5.16% (inactive)
29 | O=C1c2c(O)cccc2Cc2cccc(O)c21 | -1.66% (inactive)
30 | O=C1NS(=O)(=O)c2ccccc21 | 0.942% (inactive)
31 | CCCCCCCCCCCCOS(=O)(=O)O | -2.66% (inactive) [middle of 4 runs]
